Laboratory results from PubChem BioAssay.
Activity calls are given as the source filed them.

What was measured:
[1] = molecular target: Albumin (Bos taurus) (UniProt P02769); assay: compounds binding labelled BSA control protein – biochemical, small-molecule microarray, Alexa647 label, 635/667 nm fluorescence, artefact control for SMM control protein annotation, profiling panel (AID 1118); settings: BSA-A647 binding, fluorescence 635 nm, higher = more signal;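 further: score merges 667 nm emission intensity and signal-to-noise per printed compound spot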
[2] = probe aXIP binding to arrayed compounds – biochemical, NeuroSMM set, 635/667 nm fluorescence, primary screen (AID 1119); settings: small-molecule microarray, higher = more signal, called active from +8 up or from −8 down;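 further: probe is the protein aXip251-270 applied at 1 µg/mL to compound-printed slides; binding of probe to printed compounds measured as 667 nm fluorescence plus signal to noise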
[3] = probe aNOTCH3 binding on compound microarray – biochemical, small-molecule microarray, 635/667 nm fluorescence, primary screen (AID 1120); settings: higher = more signal;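 further: probe is a biotin-tagged antibody raised against NOTCH3 rather than NOTCH3 protein; score merges spot fluorescence near 667 nm with spot signal to noise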
[4] = probe aNOTCH2 binding on compound microarray – biochemical, small-molecule microarray, 635/667 nm fluorescence, primary screen (AID 1121); settings: higher = more signal;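 further: score merges feature fluorescence read at 667 nm with its signal to noise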
[5] = molecular target: Carbonic anhydrase 2 (Homo sapiens) (UniProt P00918); assay: compounds binding carbonic anhydrase 2 – biochemical, small-molecule microarray, Alexa647-labelled CAII, profiling panel (AID 1122); settings: CAII-A647 binding fluorescence, higher = more signal
[6] = COS7 lysate on small-molecule microarray, probe aHis, 635 nm (AID 1123); settings: COS7 cell lysate, fluorescence, higher = more signal;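 further: z-score combines 667nm fluorescence intensity with signal-to-noise per printed compound spot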
[7] = probe aLAP1 signal on lysate-treated microarray – cell lysate, small-molecule microarray, COS7 lysate, primary screen (AID 1124); settings: probe aLAP1, fluorescence, higher = more signal;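 further: lysate comes from COS7 cells expressing LAP1 and is applied at 0.3 µg/mL; score merges spot fluorescence near 667 nm with signal-to-noise over triplicate slides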
[8] = tested on: Sam68 (KHDRBS1); assay: compounds binding KHDRBS1 protein – biochemical, small-molecule microarray, 635 nm fluorescence, primary screen (AID 1125); settings: higher = more signal;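 further: score merges 667 nm channel intensity with signal to noise over triplicate slides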
[9] = tested on: Chordin-like protein 2 (CHRDL2); assay: compounds binding chordin-like 2 – biochemical, small-molecule microarray, 635 nm fluorescence, primary screen (AID 1126); settings: fluorescence 635 nm, higher = more signal;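 further: printed compound slides probed with Chrdl2 protein at 4 µg/mL for 1 h at 4 C; score merges 667 nm emission intensity with signal to noise over three replicate slides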
[10] = molecular target: Concanavalin-A (Canavalia ensiformis) (UniProt P02866); assay: compounds binding concanavalin A lectin – biochemical, small-molecule microarray, Alexa647 label, 635 nm, artefact control for SMM control protein annotation, primary screen (AID 1127); settings: ConA-A647 binding fluorescence, higher = more signal;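 further: z combines 667 nm emission intensity with signal-to-noise across three replicate slides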
Sequence of Concanavalin-A (Canavalia ensiformis) (P02866 whole entry, looked up): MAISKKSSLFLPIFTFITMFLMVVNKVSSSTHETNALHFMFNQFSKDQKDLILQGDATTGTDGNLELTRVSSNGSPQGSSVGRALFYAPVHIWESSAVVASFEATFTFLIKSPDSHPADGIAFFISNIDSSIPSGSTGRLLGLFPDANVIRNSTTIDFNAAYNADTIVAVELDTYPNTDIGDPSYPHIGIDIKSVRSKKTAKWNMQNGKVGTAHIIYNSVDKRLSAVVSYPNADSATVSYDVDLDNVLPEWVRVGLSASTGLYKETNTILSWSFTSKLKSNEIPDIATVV

Sequence of Albumin (Bos taurus) (P02769 whole entry, looked up): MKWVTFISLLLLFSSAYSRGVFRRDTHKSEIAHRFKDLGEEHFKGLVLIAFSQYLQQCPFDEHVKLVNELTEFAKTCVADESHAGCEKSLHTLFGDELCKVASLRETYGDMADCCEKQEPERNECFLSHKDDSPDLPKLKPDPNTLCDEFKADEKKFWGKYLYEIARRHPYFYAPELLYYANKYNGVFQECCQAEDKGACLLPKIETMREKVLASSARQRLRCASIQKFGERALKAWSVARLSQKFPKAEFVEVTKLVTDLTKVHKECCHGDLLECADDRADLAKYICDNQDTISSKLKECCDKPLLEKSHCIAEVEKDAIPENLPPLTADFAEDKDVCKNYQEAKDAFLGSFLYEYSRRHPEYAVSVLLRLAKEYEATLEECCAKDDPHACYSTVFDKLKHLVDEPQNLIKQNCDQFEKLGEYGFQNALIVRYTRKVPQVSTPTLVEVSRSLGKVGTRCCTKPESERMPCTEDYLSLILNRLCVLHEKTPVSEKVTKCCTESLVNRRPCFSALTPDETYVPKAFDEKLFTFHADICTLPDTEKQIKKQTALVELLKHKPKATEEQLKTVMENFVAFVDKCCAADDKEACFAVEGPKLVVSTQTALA

SMILES	composite z-score [1]	composite Z-score [2]	composite z-score [3]	composite z-score [4]	composite z-score [5]	composite z-score [6]	composite z-score [7]	composite z-score [8]	composite z-score [9]	composite z-score [10]
COc1cc(CO)cc(I)c1O[C@H]1C=C(C(=O)NCCO)C[C@@H](N(CCN2CCOCC2)C(=O)C2CCCO2)[C@@H]1O (stereo not given in full)	-0.184	0.204 (inactive)	0.0261	-0.0684	-0.107	-0.61	-0.0581	-0.0878	0.365	-0.0855
COC(=O)[C@@]1(Cc2ccc(F)cc2)[C@H]2c3cc(C(=O)N4CCCC4)n(Cc4ccc(C(F)(F)F)nc4)c3C[C@H]2CN1C(=O)c1ccccc1	1.05	0.136 (inactive)	0.522	-0.0013	0.579	3.01	0.4	1.23	-1.41	0.962
Cc1ccc(S[C@]2(C(=O)NC(C)C)CC(=O)N(Cc3ccccc3)[C@@H]2c2ccc(CO)cc2)cc1	0.161	0.339 (inactive)	-0.333	-0.0451	0.445	-0.0367	-0.915	-0.76	-1.31	-1.06
COCCOC(=O)N1C(=O)[C@@]2(c3cc(C#CCC(C(=O)OC)C(=O)OC)ccc31)[C@H](c1ccc(O)cc1)N1[C@H](c3ccccc3)[C@H](c3ccccc3)OC(=O)[C@H]1[C@@H]2C(=O)N1CCc2cc(OC)c(OC)cc2C1	-0.0894	-0.262 (inactive)	0.147	-0.0166	0.378	1.12	0.761	1.29	0.242	0.903
COc1ccc(-c2cc3c(c(CCc4ccccc4)n2)[Si](C(C)C)(C(C)C)O[C@H]3c2ccccc2)cn1	-0.425	-0.161 (inactive)	-0.0221	-0.162	-0.299	-0.405	0.0028	-0.605	-0.315	0.571
COC(=O)[C@@]1(Cc2ccc(F)cc2)[C@H]2c3cc(C(=O)N(C)C)n(CCF)c3C[C@H]2CN1C(=O)c1ccccc1	0.914	0.312 (inactive)	-0.0044	0.057	0.733	2.6	0.89	0.706	-0.411	0.476
CC(C)C(=C=CC[C@H](O)c1cccc(OCCO)c1)C[C@H](O)c1ccccn1	0.481	-0.128 (inactive)	-0.0647	-0.146	0.811	0.48	0.182	0.353	-0.0719	0.13
COC(=O)[C@@]1(Cc2ccc(F)cc2)[C@H]2c3cc(C(=O)N4CCCC4)n(C[C@H](O)CO)c3C[C@H]2CN1C(=O)c1ccccc1	1.13	0.133 (inactive)	0.591	0.678	0.844	2.88	1.23	0.208	0.0578	0.779
C=CCN1C(=O)[C@@]2(O[C@@H](CCO)[C@H]([Si](C)(C)c3ccc(OC)cc3)[C@H]2C)c2cc(N3CCCCC3=O)ccc21	0.446	0.734 (inactive)	0.239	-0.108	0.429	1.17	0.0635	0.702	0.285	0.901
COC(=O)C(CC#Cc1ccc2c(c1)[C@]1(C(=O)N2)[C@H](c2ccc(OCCO)cc2)N2[C@H](c3ccccc3)[C@H](c3ccccc3)OC(=O)[C@H]2[C@@H]1C(N)=O)C(=O)OC	0.734	-0.0003 (inactive)	-0.209	-0.136	0.389	2.2	0.431	1.06	-0.907	1.14
C=CC[C@@]1(C(=O)NCCCOC)N=C(c2ccc(OCCCO)cc2)O[C@@H]1c1ccccc1CN=[N+]=[N-]	0.829	0.202 (inactive)	0.518	-0.108	0.596	2.61	0.159	1.29	0.0984	1.08
[N-]=[N+]=Nc1ccccc1C[C@@]1(C(=O)NCc2ccccc2)N=C(c2ccc(OCCCO)cc2)O[C@@H]1c1ccccc1	0.747	0.157 (inactive)	0.446	0.309	0.645	1.99	0.692	1.3	0.621	0.775
C=CCNC(=O)[C@H]1[C@@H]2C(=O)O[C@@H](c3ccccc3)[C@@H](c3ccccc3)N2[C@@H](c2ccc(O)cc2)[C@]12C(=O)N(C(=O)OCCOC)c1ccc(C#Cc3ccc(OC)cc3)cc12	0.451	-0.0437 (inactive)	0.0271	-0.112	0.382	0.428	0.5	0.934	-0.142	0.876
O=C1C2C=CC(C(O)c3ccccn3)N(Nc3ccc([N+](=O)[O-])cc3)C2C(=O)N1c1ccccc1 (stereo not given)	0.89	0.0129 (inactive)	0.0162	0.0215	0.592	0.438	1.85	0.102	-0.421	1.13
CCCCCCc1nc(Cc2cc(OC)c(OC)c(OC)c2)c(C)c2c1[Si](C(C)C)(C(C)C)OC2	-0.287	0.108 (inactive)	-0.13	-0.178	-0.0168	0.0854	-0.251	0.294	0.19	0.0356
CN(C)CCCCCCNC(=O)[C@@H]1C[C@@H]2C(=O)N[C@@H](CCCC[N+](C)(C)C)C(=O)N2[C@@H]1c1cccc(OCCO)c1	0.792	1.88 (inactive)	-0.155	-0.0495	0.321	0.617	0.98	-0.311	-0.0783	0.566
CO[C@H]1O[C@H](CO)[C@@H](OC(=O)Nc2cccc(F)c2)[C@H](OC(=O)c2cc3ccccc3[nH]2)[C@H]1OC(=O)c1cc2ccccc2[nH]1	0.467	-0.0925 (inactive)	-0.0048	-0.132	0.209	0.799	0.337	-0.537	-0.332	-0.732
CC(CO)N1C(=O)[C@@H]2[C@H]3C(=O)OCC=C[C@H]3OC23C=CCN(c2ccc4ccccc4c2)C(=O)[C@@H]13 (stereo not given in full)	0.876	0.0987 (inactive)	-0.381	-0.132	0.324	-0.312	-0.139	-0.892	-1.66	-0.387
CC(=O)NCCCC[C@@H]1NC(=O)[C@H]2C[C@@H](C(=O)O)[C@@H](c3cccc(OCCO)c3)N2C1=O	0.757	0.446 (inactive)	0.348	-0.0644	0.415	1.05	1.32	1.29	1.11	0.587
COCCOC(=O)N1C(=O)[C@@]2(c3cc(C#CC4(O)CCCCCC4)ccc31)[C@H](C(N)=O)[C@H]1C(=O)O[C@H](c3ccccc3)[C@H](c3ccccc3)N1[C@@H]2c1ccc(OCCO)cc1	0.736	0.133 (inactive)	0.086	-0.118	0.566	2.58	0.412	1.3	-0.0029	1.17
O=C1c2ccccc2[C@@]2(Cc3ccccc3N(CC(F)(F)F)C2=O)[C@H](c2ccc(CO)cc2)N1Cc1ccccc1	-0.507	-0.207 (inactive)	0.0698	-0.219	-0.13	-0.211	0.0163	0.166	0.62	0.0118
[N-]=[N+]=NCc1ccccc1[C@H]1OC(c2ccc(OCCCO)cc2)=N[C@@]1(CCS(=O)(=O)c1ccccc1)C(=O)O	0.952	0.177 (inactive)	0.212	-0.118	0.754	2.12	0.0621	0.367	-0.692	0.399
CC1CC/C=C\[C@H]2OC34C=CCN(C(C)C)C(=O)[C@H]3N(C(C)CO)C(=O)[C@@H]4C2C(=O)O1 (stereo not given in full)	0.702	0.439 (inactive)	-0.162	-0.115	0.418	-0.406	-0.108	-0.26	-0.337	-0.0657
COC(=O)[C@@]1(Cc2ccccc2)[C@H]2c3cc(C(=O)N(C)C)n(Cc4nc5ccccc5[nH]4)c3C[C@H]2CN1C(=O)c1ccccc1	1.01	0.0729 (inactive)	0.266	0.0576	0.826	3.44	0.972	1.24	-0.538	1.09
C[N+](C)(C)CCCC[C@@H]1NC(=O)[C@H]2C[C@@H](C(=O)O)[C@@H](c3ccc(O)cc3)N2C1=O	-0.804	-0.55 (inactive)	-0.165	-0.104	0.704	1.4	0.606	0.744	0.616	0.905
COc1ccc(CCNC(=O)[C@@H]2c3ccccc3C(=O)N(C(C)C)[C@H]2c2ccc(CO)cc2)cc1	-1.09	1.13 (inactive)	-0.209	-0.132	0.722	1.42	-0.362	-0.139	-1.87	-0.574
COC(=O)[C@@]1(Cc2ccc(F)cc2)[C@H]2c3cc(C(=O)N(C)C)n(Cc4ccc(C(F)(F)F)nc4)c3C[C@H]2CN1C(=O)c1ccccc1	0.98	-0.387 (inactive)	0.894	-0.0531	0.726	3.26	0.311	1.33	0.214	1.1
CC(C)N1CC=CC23O[C@@H]4/C=C\CCCOC(=O)C4[C@H]2C(=O)N(C(C)CO)[C@@H]3C1=O (stereo not given in full)	-0.446	0.0835 (inactive)	-0.24	-0.177	0.913	0.17	-0.443	-0.222	-0.956	-0.313
